# In PubChem BioAssay AID1851 (National Center for Advancing Translational Sciences (NCATS), 2009):
# About 5,700 (36%) of roughly 16,000 compounds were called active. Not shown: some 24% with an inconclusive outcome. Calls come from the whole dose curve; as a rule, active = well fitted curve in the direction sought with a large enough effect; inconclusive = small, poorly fitted or top-dose-only effect, or effect the other way; inactive = no such curve, though single readings can be large or run the other way. The list shows a part of the results.
# Biological target: Cytochrome P450 1A2 (Homo sapiens) (UniProt P05177)
# Assay: Cytochrome panel assay with activity outcomes
# Conditions: recombinant CYP, pro-luciferin dealkylation, luminescence, p450-cyp1a2; series mostly up to 57.1 µM
# % is set by controls: 0 for no effect and ±100 for the full control effect.
# Cytochrome P450 1A2 (Homo sapiens), sequence (P05177 whole entry, looked up): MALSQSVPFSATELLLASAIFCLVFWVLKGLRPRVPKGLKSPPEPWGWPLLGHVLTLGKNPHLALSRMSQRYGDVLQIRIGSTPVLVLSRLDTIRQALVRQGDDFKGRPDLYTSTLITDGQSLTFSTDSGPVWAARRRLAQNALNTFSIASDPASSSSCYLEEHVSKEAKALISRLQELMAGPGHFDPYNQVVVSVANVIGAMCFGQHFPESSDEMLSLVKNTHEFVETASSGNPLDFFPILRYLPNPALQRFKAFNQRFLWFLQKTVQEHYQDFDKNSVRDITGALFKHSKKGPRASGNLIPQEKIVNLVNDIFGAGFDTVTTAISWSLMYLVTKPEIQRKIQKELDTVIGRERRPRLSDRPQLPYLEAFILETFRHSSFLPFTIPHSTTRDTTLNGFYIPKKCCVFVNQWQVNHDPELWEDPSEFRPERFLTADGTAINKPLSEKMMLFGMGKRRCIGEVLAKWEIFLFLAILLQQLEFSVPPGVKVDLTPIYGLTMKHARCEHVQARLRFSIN
SMILES,AC50,"activity, negative = inhibition"
CCCOc1ccc2[nH]cc(C3=CCNCC3)c2n1,126 nM (active),
CC(O)(CS(=O)(=O)c1cccc(C(F)(F)F)c1)C(=O)Nc1ccc(C(F)(F)F)cc1 (centres undefined),inactive,
O=C(Oc1ccccc1)N1CCC2(CCCN(Cc3ccccc3)C2)CC1,inactive,
CNCCc1c[nH]c2ccc(O)cc12,inactive,
c1csc(CN2CCC3(CCNCC3)CC2)n1,inactive,
O=P(c1ccccc1)(c1ccccc1)N1CC2(CC2)CC(O)(c2ccccc2)C1 (centres undefined),inactive,
COc1ccc(NC(=O)N2CC[C@@]3(CCCN(C(=O)Oc4ccccc4)C3)C2)cc1,inactive,
C=CCn1c(O)c(C(CC)=NC2CC2)c(=O)[nH]c1=O,708 nM (active),
COc1cc2c3cc1Oc1c(O)c(OC)cc4c1[C@@H](Cc1ccc(cc1)Oc1cc(ccc1O)C[C@H]3N(C)CC2)N(C)CC4,,-8.21% [at 11.4 µM] (inactive)
CC(C)[C@@]1(NC(=O)[C@@H]2C[C@H]3c4cccc5[nH]cc(c45)C[C@@H]3N(C)C2)O[C@]2(O)[C@H]3CCCN3C(=O)[C@H](Cc3ccccc3)N2C1=O,,-7.15% [at 25.6 µM] (inactive)
CCC[C@@H]1CC2=CC(=O)CC[C@]2(C)[C@@H]2CC[C@@]3(C)[C@H](CC[C@]3(O)CCC(=O)O)[C@H]12,inactive,
O=NN(Cc1ccc(Cl)cc1)[C@@H](C(=O)O)c1ccccc1,5010 nM (active),
COC1(CS(=O)c2ccccc2)CCN(CCc2c[nH]c3ccc(F)cc23)CC1 (centres undefined),inactive,
O=C(CCCN1CCC(n2c(=O)[nH]c3ccccc32)CC1)c1ccc(F)cc1,inactive,
CCCC(=O)Nc1ccc(N2CCN(CC)CC2)c(Cl)c1,inactive,
CC(C)N(CC[C@@](C(N)=O)(c1ccccc1)c1ccccn1)C(C)C,inactive,
C[C@H]1[C@H](NC(=O)/C(=N/OC(C)(C)C(=O)O)c2csc(N)n2)C(=O)N1S(=O)(=O)O (stereo in doubt),inactive,
NC(=O)CN1CCCC1=O,inactive,
C[C@H]1C(=O)O[C@@H]2CCN3CC=C(COC(=O)[C@@](C)(O)[C@@]1(C)O)[C@H]23,inactive,
CN1CCN(c2cc(N3CCCC3)c([N+](=O)[O-])cc2F)CC1,355 nM (active),
CN1CCC2(CC1)CCN(C(=O)Oc1ccccc1)CC2,inactive,
O=P(Nc1c(Cl)cccc1Cl)(c1ccccc1)c1nc2c(s1)CCCC2 (centres undefined),inactive,
C[N+](C)(C)CCCCCCCCCC[N+](C)(C)C,inactive,
O=C(Nc1cccc(C(F)(F)F)c1)c1cccn(Cc2ccc3c(c2)OC(F)(F)O3)c1=O,3160 nM (active),

SMILES,AC50,"activity, negative = inhibition"
COCCCN1Cc2ccccc2C1=N,inactive,
CC(C)CN1CC2(CCN(C(=O)Oc3ccccc3)CC2)C1,inactive,
c1cc(CN2CCC3(CCNCC3)CC2)ccn1,inactive,
COc1cc(CNC(=O)CCCC/C=C\C(C)C)ccc1O,1580 nM (active),
N[C@H](Cc1ccc2oc3cc(=O)c4ccccc4c-3nc2c1)C(=O)O,1260 nM (active),
CN1CCc2cc3c(cc2[C@@H]1O)OCO3,inactive,
Cc1cc(C(C)(C)C)cc(C)c1CC1=NCCN1,inactive,
NCC[C@H](O)C(=O)N[C@H]1C[C@@H](N)[C@@H](O[C@H]2O[C@@H](CN)[C@@H](O)[C@@H](O)[C@@H]2N)[C@@H](O[C@H]2O[C@@H](CO)[C@@H](O)[C@@H]2O)[C@@H]1O,inactive,
C[C@@]12CC[C@H]3[C@@H](CC[C@@H]4C[C@H]5S[C@H]5C[C@]43C)[C@H]1CC[C@H]2O,25.1 nM (active),
C/C(O)=C(/C#N)C(=O)Nc1cc(Br)ccc1Br,2510 nM (active),
OC(Cn1c2ccccc2c2ccccc21)C[n+]1ccccc1 (centres undefined),3160 nM (active),
C[C@@H]1C(=O)O[C@@H]2C[C@]34[C@H]5C[C@@H](C(C)(C)C)[C@@]36[C@@H](OC(=O)[C@@H]6O)O[C@@]4(C(=O)O5)[C@@]12O,inactive,
CN1Cc2c(ccc3c2OCO3)[C@@H]2[C@@H](O)Cc3cc4c(cc3[C@@H]21)OCO4,2510 nM (active),
C[C@@H]1O[C@H](OC2[C@@H](O)[C@H](O)C(O)[C@H](O)[C@H]2O)[C@@H](N)C[C@@H]1N=C(N)C(=O)O (some centres undefined),,1.22% [at 2.29 µM] (inactive)
C[N+]1(C)[C@@H]2CC(OC(=O)[C@@H](CO)c3ccccc3)C[C@@H]1[C@H]1O[C@H]12 (some centres undefined),,-22.8% [at 11.4 µM] (inactive)
C[N+]1(C)[C@@H]2CC[C@H]1CC(OC(=O)[C@@H](CO)c1ccccc1)C2 (some centres undefined),inactive,
Cc1ccc(N(C)C(=O)Oc2cccc3ccc(C)nc23)cc1,12600 nM (active),
COc1ccc(OC)c([C@H](O)[C@H](C)N)c1,inactive,
CNC[C@H](O)c1ccc(OC(=O)C(C)(C)C)c(OC(=O)C(C)(C)C)c1,inactive,
O=C(NC1CCCCC1)NC1CC2CCC(C1)N2Cc1nnnn1Cc1ccc2c(c1)OCO2 (centres undefined),inactive,
c1ccc2cc(CC3=NCCN3)ccc2c1,inactive,
CN1C(=O)CCS(=O)(=O)[C@@H]1c1ccc(Cl)cc1,inactive,
Ic1cncc(OC[C@@H]2CCN2)c1,398 nM (active),
COc1cc(CN2CCN(C(=O)COc3ccccc3)CC2)cc(OC)c1OC,inactive,

SMILES,AC50,"activity, negative = inhibition"
COC(=O)N1CCN(C(=O)Cc2ccc(Cl)c(Cl)c2)[C@H](CN2CCCC2)C1,inactive,
NC[C@H](O)c1cc(O)c(O)cc1F,inactive,
Nc1ncnc2c1ncn2[C@@H]1O[C@@H](COP(=O)(O)CP(=O)(O)OP(=O)(O)O)[C@H](O)[C@@H]1O,inactive,
C[N+]1(C)C2CC(OC(=O)C(CO)c3ccccc3)CC1[C@@H]1O[C@H]21 (some centres undefined),inactive,
O=P(O)(O)C(Cl)(Cl)P(=O)(O)O,inactive,
CCN(CC)C1=NC(=[N+](CC)CC)c2ccccc21,15800 nM (active),
CN(C)C=C1C(=O)N(C2CCCCC2)C(=O)N(C2CCCCC2)C1=O,inactive,
CCCCCCCCC(=O)NCc1ccc(O)c(OC)c1,12600 nM (active),
CC(=O)N[C@@H]1CCSC1=O,inactive,
CCCC[N+]1(C)[C@@H]2CC(OC(=O)[C@@H](CO)c3ccccc3)C[C@H]1[C@H]1O[C@H]12 (some centres undefined),inactive,
CC(C)[N+](C)(CCC(C(N)=O)(c1ccccc1)c1ccccc1)C(C)C,inactive,
Cc1ccc(N2C(=O)/C(=C/N3CCN(C(=O)c4ccco4)CC3)C(=O)NC2=S)cc1C,inactive,
COc1ccc(C(=O)c2c(C)n(CCN3CCOCC3)c3cc(I)ccc23)cc1,15800 nM (active),
C[C@H](N)Cc1c[nH]c2ccc(O)cc12,inactive,
COc1ccccc1CN1CCCC2(CCN(C(=O)Oc3ccccc3)CC2)C1,inactive,
CCSc1nnc(C(N)Cc2ccccc2)o1 (centres undefined),inactive,
CC(C)CCC[C@@H](C)[C@@H]1CC[C@@H]2[C@H]3CC[C@H]4C[C@@H](N)CC[C@@]4(C)[C@@H]3CC[C@]21C,,3.33% [at 11.4 µM] (inactive)
N/C(=N\N=C/c1ccc(-c2ccc(O)c(C(=O)O)c2)o1)N[N+](=O)[O-],inactive,
Cc1cccc(NC(=S)NC2CC3CCCC(C2)N3Cc2cccs2)c1 (centres undefined),inactive,
C=C(C)[C@H]1CN[C@H](C(=O)O)[C@@H]1CC(=O)O,inactive,
O=c1cccc2n1CC1CNC[C@H]2C1,inactive,
Cc1nc2sccc2c(=O)n1-c1ccccc1Cl,inactive,
O=C1C=CC(=O)c2c1ccc1c2ccc2ccccc21,794 nM (active),
C=CCN1CC[C@]23c4c5ccc(O)c4O[C@@H]2/C(=N/NC(=O)c2ccccc2)CC[C@@]3(O)[C@H]1C5,inactive,

SMILES,AC50,"activity, negative = inhibition"
C[C@]12CC[C@@H]3[C@H](CCC4=CC(=O)CC[C@]43C)[C@]1(O)CC[C@@]2(O)C(=O)CO,,4.85% [at 2.29 µM] (inactive)
C[C@H](CC(C#N)(c1ccccc1)c1ccccc1)N1CCCCC1,,7.09% [at 2.29 µM] (inactive)
CN1C(=O)C(=Cc2ccc(N3CCCCC3)o2)C(=O)N(C)C1=S,1580 nM (active),
C1C[C@@H]2CN(CCCN3CCOCC3)[C@@H](C1)O2,,-10.8% [at 11.4 µM] (inactive)
CCCN(CCC)[C@@H]1CCc2cccc(O)c2C1,inactive,
NC[C@@H](O)CSP(=O)(O)O,,-2.54% [at 11.4 µM] (inactive)
O=[As](O)(O)c1ccc(N=Nc2ccc(O)cc2)cc1,,-14.5% [at 11.4 µM] (inactive)
COc1ccc2c(c1)CN([C@H](C)[C@@H]1CC[C@@H]3[C@H]4CC[C@H]5C[C@@H](O)CC[C@@]5(C)[C@H]4CC[C@]31C)CO2,,-17.9% [at 2.29 µM] (inactive)
CCN1C[C@@]2(COC)[C@H]3[C@@H](OC)[C@H]4C1[C@@]3([C@H](OC)C[C@@H]2O)[C@H]1C[C@@]2(O)[C@@H](OC(=O)c3ccccc3)[C@@H]1[C@@]4(OC(C)=O)[C@H](O)[C@@H]2OC,,-4.7% [at 25.6 µM] (inactive)
c1ccc(N2CCCC3(CCNCC3)C2)cc1,inactive,
N[C@H](Cc1c[nH]c2ccccc12)P(=O)(O)O,,-15.7% [at 11.4 µM] (inactive)
Oc1ccc2c3c1O[C@H]1c4[nH]c5ccccc5c4C[C@]4(O)[C@H](C2)N(CC2CC2)CC[C@@]314,inactive,
CN1CCCC2(CCN(C(=O)c3ccncc3)CC2)C1,inactive,
COc1ccccc1N1CCNCC1,inactive,
CN1C(=O)C(=Cc2ccc(N3CCCCCC3)o2)C(=O)N(C)C1=S,1580 nM (active),
OC(c1ccccc1)(c1ccccc1)C1CCCN1 (centres undefined),15800 nM (active),
COc1ccc(C[C@@H]2NC[C@H](O)[C@@H]2OC(C)=O)cc1,,0.14% [at 25.6 µM] (inactive)
C=C1C/C(=C\C)C(=O)O[C@@H]2CCN3CC=C(COC(=O)[C@@]1(C)O)[C@H]23,inactive,
CC(C)c1ccc2c(c1)c(SC(C)(C)C)c(CC(C)(C)C(=O)O)n2Cc1ccc(Cl)cc1,25100 nM (active),
CCOC(=O)[C@@H]1[C@@H]2c3ccccc3-c3ccccc3[C@H]2C[C@H]1O,631 nM (active),
C[C@H]1CC[C@@]2(NC1)O[C@@H]1C[C@H]3[C@@H]4CC=C5C[C@@H](O)CC[C@]5(C)[C@@H]4CC[C@]3(C)[C@@H]1[C@@H]2C,inactive,
Cc1nnc2ccc(-c3cccc(C(F)(F)F)c3)nn12,79.4 nM (active),
